From PubChem
This is a sample that favours compounds with a hit; in the whole collection about 22% have one here.
Pf growth 48h = inhibits P. falciparum growth in the first generation, 48 h. P. falciparum luciferase growth in erythrocytes, 48 h. Potency, µM (highest dose often 28.7 µM), without a hit: at the highest dose activity change, negative = inhibition, usual class: inhibitors. actives 5.9% (n = 310,000). AID 504832; also: potency is read from the fitted curve at half-maximal effect; % is scaled to controls: 0 for no effect and ±100 for the full control effect
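Erythrocytes infected with P. falciparum carrying an integrated firefly luciferase reporter (2% hematocrit, 0.1% parasitemia final) were exposed to compounds in RPMI 1640 with 0.5% Albumax at 37 C, 5% CO2. Growth inhibition was scored as reduced luminescence.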
Pf growth 96h = inhibits malaria parasite growth, 96 h; P. falciparum luciferase reporter growth, 96 h; Potency, µM (titrated, usually from 28.7 µM), inactives show top-dose activity change, negative = inhibition, hits mostly inhibitors; actives 6.9% (n = 320,000); AID 504834; also: potency is read from the fitted curve at half-maximal effect; % is scaled to controls: 0 for no effect and ±100 for the full control effect
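P. falciparum expressing integrated firefly luciferase, in erythrocytes at 2% hematocrit, 0.05% parasitemia, incubated with compounds 96 h at 37 C, 5% CO2. Growth inhibition read as loss of luminescence; two-generation exposure targets delayed-death apicoplast inhibitors.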
Cycloheximide cs = counter-screen hit for Shiga toxin inhibitors, cycloheximide; actives 12% (n = 300,000); max response, %; AID 2314; cell reporter, cycloheximide protein synthesis inhibition counterscreen; in the data active = max response mostly above about 13%, no sharp cut-off; inactive = mostly below about 14%; also: read at 38.3 µM for the half of the compounds with a filed dose; 0% is about no effect
LmPK inh = LmPK (Leishmania mexicana) enzyme inhibition | Q27686 | purified LmPK, Kinase-Glo ATP luminescence, 1 h | Potency, µM (highest dose often 57.5 µM), inactives show at the highest dose activity change, negative = inhibition, hits mostly inhibitors | actives 0.37% (n = 290,000) | AID 1721; also: potency is read from the fitted curve at half-maximal effect; % is scaled to controls: 0 for no effect and ±100 for the full control effect
Target sequence (Q27686 whole entry, looked up): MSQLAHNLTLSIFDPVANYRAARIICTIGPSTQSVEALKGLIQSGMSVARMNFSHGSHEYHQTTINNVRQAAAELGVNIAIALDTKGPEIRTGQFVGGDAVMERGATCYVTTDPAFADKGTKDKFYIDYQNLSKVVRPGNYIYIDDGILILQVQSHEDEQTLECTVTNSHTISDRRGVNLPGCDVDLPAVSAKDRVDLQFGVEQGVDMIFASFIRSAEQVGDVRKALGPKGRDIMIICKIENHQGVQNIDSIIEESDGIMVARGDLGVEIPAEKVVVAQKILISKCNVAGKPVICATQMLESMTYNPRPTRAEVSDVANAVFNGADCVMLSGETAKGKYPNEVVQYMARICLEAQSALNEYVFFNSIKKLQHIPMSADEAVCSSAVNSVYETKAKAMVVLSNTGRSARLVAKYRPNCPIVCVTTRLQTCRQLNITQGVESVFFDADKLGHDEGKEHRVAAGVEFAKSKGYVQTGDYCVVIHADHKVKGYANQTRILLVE
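Pyruvate kinase activity monitored as ATP production (luciferase luminescence). Conditions: 0.1 nM enzyme, 0.5 mM PEP, 0.1 mM ADP, 1 h, RT; normalized against uninhibited and no-enzyme wells.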
Shiga inhibitor = blocks Shiga toxin action in Vero cells | Vero cells, Shiga toxin protein synthesis inhibition reporter | inhibition, % at 38.7 µM | actives 9.2% (n = 290,000) | AID 2315; in the data active = inhibition mostly above about 28%, no sharp cut-off; inactive = mostly below about 43%; also: 0% is about no effect
The depositor's hits bear a star. Unless noted, calls follow the shape of the dose curve; as a rule, active = well fitted inhibition curve with a large enough effect; inconclusive = small, poorly fitted or top-dose-only effect, or another doubt; inactive = no such curve, though single readings can be large or run the other way.

For CCn1c(C)nc2cc(C(=O)NNS(=O)(=O)c3ccccc3F)ccc21 the results were Pf growth 48h 7%, Pf growth 96h 21%, Cycloheximide cs -5, LmPK inh 1% and Shiga inhibitor -13.
`Clc1ccccc1-c1nc(-c2ccccc2)n[nH]1` gave Pf growth 48h 136%, Cycloheximide cs 53*, LmPK inh -24% and Shiga inhibitor 125*.
`CCOC(=O)c1c(NC(=O)c2cccc(N3C(=O)CCC3=O)c2)sc(C)c1C` gave Pf growth 48h 31%, Pf growth 96h -20%, Cycloheximide cs 1, LmPK inh 3% and Shiga inhibitor -15.
Screening COc1ccc(NC(=O)CN(C)CC(=O)Nc2sc3c(c2C#N)CCC3)cc1 returned Pf growth 48h inconclusive and Pf growth 96h 9.3µM*.
c1ccc(-c2nc(N3CCOCC3)s[n+]2-c2ccccc2)cc1 was read as Pf growth 48h 79%, Pf growth 96h 91%, Cycloheximide cs 57*, LmPK inh -19% and Shiga inhibitor 40*.
For CC1=C(C(=O)Nc2cccc(C(=O)NCc3ccccc3C)c2)SCCO1 the results were Pf growth 48h inconclusive, Pf growth 96h 0%, Cycloheximide cs 7, LmPK inh -3% and Shiga inhibitor -5.
`O=C(COC(=O)Cc1c(F)cccc1Cl)Nc1nnc(-c2ccccc2)o1` gave Pf growth 48h 1% and Pf growth 96h 5%.
Screening COc1ccc(CC2SC(=Nc3ccc(F)cc3)NC2=O)cc1 (stereo not given) returned Pf growth 48h 2.9µM*, Pf growth 96h -25%, Cycloheximide cs -1, LmPK inh 0% and Shiga inhibitor -8.
